From PubChem
GDH-TPI inh: counter-screen for M. tuberculosis FBA inhibitors: GDH-TPI coupled enzymes; GDH-TPI coupled enzyme counterscreen, NADH absorbance; inhibition, % at 4.8 µM; 360,000 compounds, 1.2% hits; in the data active means inhibition above about 30%;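 further: 0% = DMSO wells and 100% = wells lacking the enzyme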
Rv3671c protease: Rv3671c (M. tuberculosis) protease inhibition; P9WHR9; inhibition, % at 5.96 µM; 320,000 compounds, 0.048% hits; AID 2606; in the data active means inhibition above about 38%;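 further: extracellular domain of Rv3671c used as enzyme; 0% = enzyme with DMSO and 100% = no enzyme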
FBA Mtb inh: Mtb fructose-bisphosphate aldolase inhibition. 360,000 compounds, 2.3% hits. inhibition, % at 1 µM. purified M. tuberculosis FBA, fluorescence read-out; in the data active means inhibition above about 27%;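 further: 0% = vehicle and 100% = reference inhibitor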
Mtb UGM inh: Mtb UDP-galactopyranose mutase inhibition. P9WIQ1. purified UGM, fluorescence polarization probe displacement. inhibition, % at 10 µM. 320,000 compounds, 0.06% hits; in the data active means inhibition above about 10%, passing the limit was not always enough; inconclusive means no clear call, values can overlap the other calls
Target sequence (P9WIQ1 whole entry, looked up): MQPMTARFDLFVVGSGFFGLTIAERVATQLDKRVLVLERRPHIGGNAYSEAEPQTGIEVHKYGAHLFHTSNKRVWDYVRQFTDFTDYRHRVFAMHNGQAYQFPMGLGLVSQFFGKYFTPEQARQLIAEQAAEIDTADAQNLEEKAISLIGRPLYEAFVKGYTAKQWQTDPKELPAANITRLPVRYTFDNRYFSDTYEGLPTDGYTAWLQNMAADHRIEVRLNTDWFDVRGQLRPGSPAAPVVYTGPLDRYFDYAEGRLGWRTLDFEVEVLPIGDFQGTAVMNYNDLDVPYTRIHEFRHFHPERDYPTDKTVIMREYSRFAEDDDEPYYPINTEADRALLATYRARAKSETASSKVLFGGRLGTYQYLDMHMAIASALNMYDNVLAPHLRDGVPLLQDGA
RecA splice inh: inhibitors of M. tuberculosis RecA intein splicing | P9WHJ3 | cell-free RecA intein splicing, fluorescence | inhibition, % (test concentration not listed) | 290,000 compounds, 0.75% hits | AID 2221; in the data active means inhibition above about 30%; inconclusive means no clear call, values can overlap the other calls;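 further: 0% = vehicle wells and 100% = reference inhibitor control wells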
Mtb bLac sens: beta-lactam sensitization of Mtb H37Rv. AID 434955. M. tuberculosis H37Rv growth with meropenem, percent inhibition. 330,000 compounds, 0.27% hits. inhibition, % at 25 µM;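 further: growth measured after seven days incubation then overnight dye step; 0% = bacteria only wells and 100% = bacteria with antibiotic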
GFP chromophore: counter-screen GFP chromophore formation inhibition | shares compounds with RecA splice inh | cell-free GFP chromophore formation, fluorescence | EC50, µM | 2,100 compounds, 83% hits | AID 434968
* marks the source's active call; other numbers are inactive results; ? = inconclusive; nt = not tested or not shown. Rows were chosen to be rich in hits. Some 4% of all compounds tested hit in one or more screens of this group. Unless noted, how the calls were made is not given here.

SMILES	GDH-TPI inh	Rv3671c protease	FBA Mtb inh	Mtb UGM inh	RecA splice inh	Mtb bLac sens	GFP chromophore
O=C(CC1S/C(=N/N=C/c2ccco2)NC1=O)Nc1ccccc1 (stereo unspecified)	15	5	14	2	-1	-4	nt
CC(=O)N1C(=O)C2(C(C#N)=C(N)Oc3c2c(C)nn3-c2ccccc2)c2ccccc21 (stereo unspecified)	1	3	2	-1	55*	0	5.8*
CCOC(=O)c1c(CSC(=N)N)n(-c2ccccc2)c2cc(Br)c(OC(C)=O)cc12	10	0	0	1	48*	12	20*
COc1ccc(CC2=CC(=O)c3ccccc3C2=O)cc1	0	-34	-2	-1	77*	100	8.5*
COc1ccc(N/C=C2\CCc3ccccc3C2=O)cc1	-3	-15	-7	1	71*	82	19*
CCCCn1c(-c2csc3ccccc23)n[nH]c1=S	-2	1	1	3	1	0	nt
CCOC(=O)N1CCN(C(=O)Cn2nc(C)n3nc(-c4ccccc4)cc3c2=O)CC1	14	-1	3	5	0	7	nt
O=C(c1ccc(Cl)cc1)c1c[nH]c(C(=O)C(Cl)(Cl)Cl)c1	-6	-4	-1	1	80*	84	3.9*
COc1ccc(NC(=O)C2CCN(S(=O)(=O)c3c(C)noc3C)CC2)cc1	-4	7	0	-1	0	4	nt
COc1ccc(N(Cc2cc(=O)[nH]c3ccccc23)C(=O)CCl)cc1	8	7	1	-1	nt	61	15*
CCCc1[nH]nc2c1C(CCC)C(C#N)=C(N)O2 (stereo unspecified)	3	-8	4	4	64*	-10	35*
CC(=O)COc1nc2c(c(-c3ccco3)c1C#N)CCc1ccccc1-2	nt	-8	nt	4	-1	12	nt
N#C/C(=C\c1cccs1)C(=O)NCc1ccccc1	28	-8	6	2	-1	-2	nt
O=C(Cc1ccccc1)c1c[nH]c(C(=O)C(Cl)(Cl)Cl)c1	-14	-5	-1	-1	69*	-2	37*
COC(=O)C1=CO[C@H](C)[C@H]2CN3CC[C@@]4(C(=O)Nc5ccccc54)[C@@H]3C[C@H]12	13	-4	5	0	0	-5	nt
O=C1c2ccccc2C(=O)c2c1oc(C(F)(F)F)c2C(=O)c1ccccc1	-1	-38	-2	1	39*	6	>38
CCC(=O)OCCNc1cc(Sc2nc3ccccc3s2)c2nonc2c1[N+](=O)[O-]	11	1	-11	0	50*	97	4.2*
O=C(NOCc1cscn1)Nc1ccccc1	4	nt	4	nt	nt	nt	nt
c1ccc2nc3c(nc2c1)[nH]c1ccccc13	18	0	1	-1	-2	-3	nt
Cc1ccc(NC2=C(NCCO)C(=O)c3ccccc3C2=O)cc1	18	-179	-1	5	71*	18	20*
COc1ccc(Nc2cc3n(c(=O)n2)CCc2cc(OC)c(OC)cc2-3)cc1	24	-3	22	0	-4	-6	nt
CCCCn1c(N)c(N(CC(C)C)C(=O)COC(=O)c2ccccc2NCCO)c(=O)[nH]c1=O	3	4	125*	0	-6	-2	nt
CCc1nnc(NC(=O)c2nc(S(=O)(=O)Cc3ccccc3)ncc2Cl)s1	8	-3	-1	-1	66*	0	37*
O=C(NNc1ccc([N+](=O)[O-])cn1)Nc1ccc(N=Nc2ccccc2)cc1	25	nt	-1	nt	nt	nt	nt
Cc1[nH][nH]c(=O)c1C(c1ccc(Cl)cc1)c1c(C)[nH][nH]c1=O	-10	-2	0	1	98*	-2	1.3*
SMILES	GDH-TPI inh	Rv3671c protease	FBA Mtb inh	Mtb UGM inh	RecA splice inh	Mtb bLac sens	GFP chromophore
C/C(=N/NC(=O)Cc1cc(=O)[nH][nH]1)c1ccc([N+](=O)[O-])cc1	8	-32	-1	0	84*	-1	7.4*
Cc1ccc(N(CC(=O)NC2CCCCC2)S(=O)(=O)c2cccs2)cc1	-2	-7	1	-2	0	2	nt
CCCc1[nH]nc2c1C(c1ccccc1OC)C(C#N)=C(N)O2 (stereo unspecified)	1	-5	-6	-2	61*	-6	20*
O=C(Nc1ccc(Cl)cc1)/C(=C/c1cccc(O)c1)c1nc2ccccc2s1	18	-53	-3	0	46*	9	21*
Cc1onc(-c2c(Cl)cccc2Cl)c1C(=O)N1C(C)CCCC1C (stereo unspecified)	0	-10	2	7	81*	8	>38
O=C(CCl)N(c1ccccc1)c1ccccc1	-2	nt	1	nt	80*	nt	22*
CCC(C)Nc1nc(N)c([N+](=O)[O-])c(NCCO)n1 (stereo unspecified)	25	5	1	-2	1	-6	nt
O=C(CC1C(=O)NCCN1CC1CCCCC1)NCCCN1CCOCC1 (stereo unspecified)	-6	3	-2	0	-2	5	nt
O=C(Oc1ccccc1/C=C\C(=O)c1cc2ccccc2o1)c1ccccc1	7	-37	0	2	-2	63	nt
Cc1cc(C)cc(CC2CC(=O)N(c3ccc([N+](=O)[O-])cc3)C2=O)c1 (stereo unspecified)	7	-4	2	0	-1	-2	nt
Cc1nn(-c2ccccc2)c(Cl)c1CN(C(=O)CCl)c1cccc2ccccc12	-2	-9	-7	0	67*	nt	6.3*
COc1ccc(Nc2nc(N3CCCCC3)nc3ccccc23)c(OC)c1	13	9	3	0	93*	91	>38
CCOCCCNC(=O)c1cc2c(s1)-c1ccccc1SC2	4	-19	-4	0	-6	6	nt
COc1ccccc1-c1cn[nH]c(=S)n1	7	0	5	3	35*	-10	>38
O=C(NN=Cc1ccc2c(c1)OCO2)C1CC1	23	nt	-1	nt	nt	nt	nt
O=C(CNC(=O)c1cn2ccccc2n1)Nc1ccc(F)c(F)c1	-5	-1	4	3	-1	-14	nt
Cc1nnc(Sc2cc(NCCCO)c([N+](=O)[O-])c3nonc23)s1	1	nt	-9	nt	91*	nt	5.1*
Cc1[nH]n(-c2ccccc2)c(=O)c1/C=C1\C=NN=C1c1ccccc1	12	-27	-3	1	82*	-5	7.4*
